The list is not random: actives were taken first. Their share in the collection is about 5.8%.
uPA generation – inhibitors of cell surface uPA generation; cell surface uPA generation assay, qHTS; Potency, µM (highest dose often 38.3 µM), usual class: inhibitors; 0.31% of 330,000 active; AID 540303; active means well fitted inhibition curve with a large enough effect; inconclusive means small, poorly fitted or top-dose-only effect; inactive means no such curve, though single readings can be large or run the other way; tested in mouse RAW 264.7 cells; further: nearly all actives have a fitted effect of over 55% in size
TRPV1 agonist – activates the human vanilloid receptor TRPV1; AID 540275; 0.19% of 320,000 active; activation, % at 8.33 µM; Q8NER1; TRPV1-expressing cells, Fluo-8 calcium influx, agonist mode; in the data active means activation above about 80%; inconclusive means between about 30% and that limit
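TRPV1-expressing cells were cultured overnight at 35.5C and loaded with Fluo-8 calcium dye for 40 to 90 min at room temperature. After a 10 s baseline, compound was added and calcium influx was read kinetically for 3 min (ex 480/em 520 nm).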
VP16 counter – inhibits Gal4-VP16 luciferase reporter, ROR gamma counter-screen. Drosophila S2 Gal4-VP16 UAS-luciferase, luminescence, 20 h. Potency, µM (series often up to 53.6 µM), most hits filed as inhibitors. 3.5% of 310,000 active;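 further: Gal4-VP16 expression switched on by copper sulfate through the metallothionein promoter; nearly all actives have a fitted effect of over 50% in size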
TRPV1 potentiator – enhances activation of the human vanilloid receptor TRPV1. TRPV1-expressing cells, Fluo-8 calcium influx, capsaicin EC20 potentiation. potentiation, % at 8.33 µM. 0.02% of 320,000 active. AID 540277; in the data active means potentiation above about 80%; inconclusive means between about 30% and that limit
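Fluo-8 calcium influx in TRPV1-expressing cells, kinetic read (ex 480/em 520 nm). Compound added and read 3 min for agonist activity, followed by capsaicin at EC20 final and 2 min further read for enhancement.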
RORg inh – ROR gamma (mouse) transcription inhibition | 5.4% of 310,000 active | P51450 | Drosophila S2 Gal4-RORgamma UAS-luciferase reporter, 20 h | Potency, µM (series often up to 53.6 µM), usual class: inhibitors; further: nearly all actives have a fitted effect of over 60% in size
Target sequence (P51450 whole entry, looked up, the tested form may be a part): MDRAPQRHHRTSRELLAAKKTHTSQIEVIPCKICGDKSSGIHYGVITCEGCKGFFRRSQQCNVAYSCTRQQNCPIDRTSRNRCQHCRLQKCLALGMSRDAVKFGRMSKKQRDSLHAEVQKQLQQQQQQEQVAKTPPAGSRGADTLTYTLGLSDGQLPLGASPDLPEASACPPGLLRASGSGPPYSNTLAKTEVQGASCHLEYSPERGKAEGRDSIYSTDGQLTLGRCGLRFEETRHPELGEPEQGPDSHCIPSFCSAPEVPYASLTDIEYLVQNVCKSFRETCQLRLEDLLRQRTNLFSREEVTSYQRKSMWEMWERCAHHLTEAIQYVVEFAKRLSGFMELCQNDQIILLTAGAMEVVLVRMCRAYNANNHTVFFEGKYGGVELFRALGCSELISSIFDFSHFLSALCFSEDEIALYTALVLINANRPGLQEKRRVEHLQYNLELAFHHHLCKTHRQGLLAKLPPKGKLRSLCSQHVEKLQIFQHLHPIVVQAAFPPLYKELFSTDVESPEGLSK
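Compounds are pin-transferred onto Drosophila Schneider cells expressing a copper-inducible Gal4–ROR gamma transactivation domain fusion. After 1 hr, copper sulfate is added to 700 uM final; luciferase is read 20 hr later.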
Large screens that a line does not name were inactive. Unless noted, the call rests on the fitted dose curve; in most records, active means well fitted curve in the direction sought with a large enough effect; inconclusive means small, poorly fitted or top-dose-only effect, or another doubt; inactive means no such curve, though single readings can be large; an effect the other way counts as inactive or inconclusive.

CN(C)/C=C1/C(=O)N(c2ccc([N+](=O)[O-])cc2)N=C1c1ccccc1	VP16 counter inconclusive, RORg inh inconclusive (no result: uPA generation)
O=C(NCCc1ccccc1)C1CC(=O)N(CCc2ccccc2)C1 (stereo unspecified)	none
COc1ccc(Nc2oc(COc3ccc(Cl)cc3)nc2C#N)cc1	VP16 counter inconclusive, RORg inh 16µM
Cc1cccc(NC(=S)NC2CC3CCCC(C2)N3Cc2ccccc2)c1C (stereo unspecified)	VP16 counter inconclusive, RORg inh 14µM
Cc1ccc(C(=O)Nc2cnc3ccccn3c2=O)cc1	TRPV1 agonist inconclusive, VP16 counter inconclusive (no result: uPA generation)
Cn1c(=O)nc2n(Cc3ccccc3)c3cccc(Cl)c3cc-2c1=O	none
COc1c(C)c2c(c(O)c1CC=C(C)CCC(=O)OCCN1CCOCC1)C(=O)OC2	none (no result: uPA generation, TRPV1 agonist, TRPV1 potentiator)
O=C1c2ccccc2-c2nnc(-c3ccccc3)cc21	VP16 counter 11µM, RORg inh 8.9µM
COc1ccc2c(C)nc(Nc3nc(-c4ccccc4)cc(=O)[nH]3)nc2c1	VP16 counter 4µM, RORg inh 4.5µM
O=C(Nc1ncc(Cc2ccccc2)s1)C1COc2ccccc2O1 (stereo unspecified)	VP16 counter 2µM, RORg inh 10µM
O=C(CCC(=O)N(CC(=O)NC1CCCC1)c1ccccc1F)Nc1nccs1	RORg inh 13µM
COc1ccc(C(=O)NC2CCN(CC(=O)NCc3cccc(OC)c3)CC2)cc1	none
S=C(NCCN1CCOCC1)Nc1ccc(Cl)cc1Cl	none
Cc1cc(NC(=O)NCc2ccco2)ccc1NC(=O)NCc1ccco1	none (no result: TRPV1 agonist, VP16 counter, TRPV1 potentiator, RORg inh)
Cc1ccc(NCc2ccc(O)c3ncccc23)cc1	VP16 counter 1.8µM, RORg inh 1µM
Cc1cc(NC(c2cccnc2)c2ccc3cccnc3c2O)no1 (stereo unspecified)	VP16 counter 6.3µM, RORg inh 4µM
COc1ccc(Cl)cc1NC(=S)Nc1ccccc1C	VP16 counter inconclusive, RORg inh 11µM
COc1ccccc1NC(=S)NCCc1ccc(OC)c(OC)c1	RORg inh inconclusive
Cn1c(SCc2ccccc2F)nc2cccnc21	none (no result: uPA generation)
O=C(NC[C@H]1CCCCN1)c1cc(OCC(F)(F)F)ccc1OCC(F)(F)F	none (no result: uPA generation, TRPV1 agonist, TRPV1 potentiator)
C=CCN(CC=C)C(=S)NC(=O)c1ccc(OC)cc1	VP16 counter 2.24µM, RORg inh 0.891µM (no result: uPA generation)
Cc1c(C(=O)Nc2cccnc2)oc2ccc(Br)cc12	TRPV1 agonist 91
O=C(Nc1nc2ccccc2[nH]1)c1ccccc1OC(F)F	VP16 counter 10µM, RORg inh 7.9µM
Cc1noc(C)c1CSc1nc2ccccc2n1CCc1ccccc1	TRPV1 agonist inconclusive, VP16 counter inconclusive, RORg inh 7.1µM
S=C(NCc1ccncc1)Nc1ccc(Cl)cc1Cl	TRPV1 agonist 80.3
Cn1cccc1Cc1nnc(SCC(=O)Nc2nccs2)n1CCc1ccccc1	VP16 counter inconclusive, RORg inh 18µM
CCCCC/C=C\C[C@@H](O)/C=C/C=C\C/C=C\CCCC(=O)O	none (no result: uPA generation, TRPV1 agonist, TRPV1 potentiator)
O=C(NC(=S)NCC1CCCO1)c1ccccc1Br (stereo unspecified)	RORg inh inconclusive
CCOC(=O)N1CCN(S(=O)(=O)c2ccc(C(=O)Nc3nnc(C4CC4)o3)cc2)CC1	VP16 counter 3.2µM, RORg inh 1.8µM
Cn1nnc(NC(=S)NC(=O)/C=C/c2ccco2)n1	none
CN(C)S(=O)(=O)c1cccc(-c2nn(-c3ccccc3)cc2/C=C2\SC(=S)NC2=O)c1	VP16 counter inconclusive, RORg inh 13µM
N#CCCn1c(=O)c(-c2cc(F)cc(F)c2)nc2cnc(OCc3ccccc3)nc21	none (no result: uPA generation, TRPV1 agonist, TRPV1 potentiator)
Cc1cccc(C#Cc2ccccc2)n1	uPA generation inconclusive, VP16 counter inconclusive, RORg inh 14µM
COc1ccc(OCc2cccc(C(=O)NN)c2)cc1	VP16 counter inconclusive, RORg inh 14µM
Cc1ccc2nc(N/N=C/c3ccccc3C#N)nc(-c3ccccc3)c2c1	VP16 counter inconclusive, RORg inh 11µM
COc1ccc(C(C)(C)C)cc1NC(=O)COC(=O)CN1C(=O)NC2(CCCCC2C)C1=O (stereo unspecified)	none (no result: TRPV1 agonist, VP16 counter, TRPV1 potentiator, RORg inh)
S=C(NC1CCCC1)N1CCOCC1	none
Cc1occc1-c1nnc(SCC(=O)NC2CC2)n1C(C)C	none (no result: VP16 counter, RORg inh)
CC(C)(C)OC(=O)NCc1ccc(CNC(=O)c2[nH]cnc2C(=O)NCC(=O)OCc2ccccc2)cc1	VP16 counter 22µM, TRPV1 potentiator inconclusive
CCc1ccc(/C(C)=N/NC(=O)c2ccccn2)cc1	uPA generation inconclusive, RORg inh inconclusive
O=C(N/N=C\c1cc(Cl)ccc1O)c1ccc(S(=O)(=O)N2CCCCC2)cc1	TRPV1 agonist inconclusive, VP16 counter 3.5µM, RORg inh 5µM

Screening results deposited in PubChem by National Center for Advancing Translational Sciences (NCATS).
